Whole data set: some 110,000 compounds, median “z-score” near -0.1, cut for the highest 2% near 2. The list comes from a sample in which the highest values are over-represented; it also holds similar structures and randomly drawn compounds. Active and inactive are the calls of the source.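 The calls were made as follows: active = z-score in the third read window above 3 or below -3; inactive = the rest.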
The compounds below were run against Metabotropic glutamate receptor 8 (Rattus norvegicus) (UniProt P70579) (assay: rat mGluR8 modulators via GIRK flux, primary screen, cell-based, thallium flux, HTS (AID 488969)). Settings: HEK293 rat mGluR8, GIRK (G protein-gated inwardly rectifying potassium channel) thallium flux, FluoZin2; at 10 µM; stronger effect = higher value; submaximal glutamate (EC20) added with thallium.
Chain of Metabotropic glutamate receptor 8 (Rattus norvegicus) (P70579 whole entry, looked up): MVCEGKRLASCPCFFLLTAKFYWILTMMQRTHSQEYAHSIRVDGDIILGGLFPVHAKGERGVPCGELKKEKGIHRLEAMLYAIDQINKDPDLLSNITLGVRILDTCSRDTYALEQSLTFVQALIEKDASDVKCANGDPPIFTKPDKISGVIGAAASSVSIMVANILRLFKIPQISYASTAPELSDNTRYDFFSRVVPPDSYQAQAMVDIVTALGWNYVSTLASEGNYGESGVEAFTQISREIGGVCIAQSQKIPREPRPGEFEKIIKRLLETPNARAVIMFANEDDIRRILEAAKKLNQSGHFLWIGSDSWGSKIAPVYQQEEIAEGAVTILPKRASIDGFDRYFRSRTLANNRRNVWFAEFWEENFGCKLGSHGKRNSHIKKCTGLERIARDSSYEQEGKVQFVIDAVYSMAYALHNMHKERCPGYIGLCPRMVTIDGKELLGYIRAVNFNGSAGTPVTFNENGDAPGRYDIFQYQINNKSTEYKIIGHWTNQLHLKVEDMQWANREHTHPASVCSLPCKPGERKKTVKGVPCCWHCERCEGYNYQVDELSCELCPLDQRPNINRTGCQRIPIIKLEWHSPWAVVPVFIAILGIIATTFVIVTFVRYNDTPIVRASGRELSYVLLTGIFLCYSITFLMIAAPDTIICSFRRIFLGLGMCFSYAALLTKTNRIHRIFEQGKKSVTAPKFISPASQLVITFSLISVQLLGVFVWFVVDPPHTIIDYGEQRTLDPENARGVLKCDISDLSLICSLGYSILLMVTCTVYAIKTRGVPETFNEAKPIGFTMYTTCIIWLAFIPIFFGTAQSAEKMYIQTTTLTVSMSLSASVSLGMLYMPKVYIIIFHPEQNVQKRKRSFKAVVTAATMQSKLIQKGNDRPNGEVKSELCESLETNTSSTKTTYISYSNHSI
Compound `O=C(CCn1c(=O)c2ccccc2n(CC(=O)NC2CCCC2)c1=O)NCc1ccco1` has a z-score of -0.258.
For `CCOC(=O)c1sc(Nc2nc3c(F)cccc3s2)cc1C`, the z-score was 0.23.
`Cc1nc(SCC(=O)NCc2ccco2)c2c(C)c(C)sc2n1` was tested, and the z-score was -0.0392.
`CC(=O)c1c(N2CCCC2)[nH]c(-c2ccccc2)nc1=S` was tested, and the z-score was 14.8 (active).
In the case of `CN(C)c1nc(N)nc(CSc2n[nH]c(-c3ccccc3)n2)n1`, the z-score is reported as -0.00289.
For `Cc1ccc(C(=O)c2cn[nH]c2-c2cc(Cl)ccc2O)cc1`, the z-score was -0.48.
For `Cc1nn2c(-n3ccnc3C)c3c(nc2c1-c1ccccc1)CCC3`, the z-score was -0.311.
Work on `COc1ccc(NC(=O)Nc2ccc(Br)cn2)cc1OC` yielded a z-score of -0.221.
With `O=C(Nc1ncc2c(n1)-c1ccccc1CC2)c1ccccc1` the z-score was -0.277.
Work on `CCN(CC(=O)Nc1cccc(OC)c1)c1ncnc2sc(C)c(C)c12` yielded a z-score of -0.125.
`Cc1cccc(NC(=S)NNC(=O)Cc2ccccc2)c1` gave a z-score of 0.0541.
For `CCCCOC(=S)NC(=O)c1sc2ccccc2c1Cl`, the z-score was 17.3 (active).
For `CCOC(=O)c1sc(/N=C/c2c(C)[nH]n(-c3ccccc3)c2=O)c(C#N)c1C`, the z-score was -0.156.
`CCCC(=O)NC(=S)Nc1ccc(N2CCOCC2)c(Cl)c1` showed a z-score of 0.242.
`Cc1ccc(N2C(=O)C(Cl)=C(N3CCOCC3)C2=O)cc1Cl` was tested, and the z-score was -0.0801.
`CC1CCN(C(=O)CSc2nc3ccccc3c(=O)n2Cc2ccc3c(c2)OCO3)CC1` was tested, and the z-score was 2.16.
`O=C(NC(=S)Nc1ccccc1Cl)c1csnn1` was tested, and the z-score was 11.5 (active).
Work on `Nc1cc(=O)nc(SCC(=O)N(C2CCCCC2)C2CCCCC2)n1-c1ccccc1` yielded a z-score of -0.245.
`CC1=C(C(=O)Nc2ccccc2)C(c2ccco2)C(C#N)=C(SCC(=O)Nc2cccc(C)c2C)N1` (centres undefined) gave a z-score of 0.693.
`O=C(NNC(=O)c1cnccn1)c1cccc([N+](=O)[O-])c1` gave a z-score of -0.417.
Work on `Cn1c(=O)cc(SCC(=O)NCC2CCCO2)c2ccc(Cl)cc21` (centres undefined) yielded a z-score of 0.0952.
`CCCCn1c(SCC(=O)NCc2ccco2)nc2c(sc3ccccc32)c1=O` showed a z-score of -0.00992.
`CCC(=O)N1N=C(c2c(-c3ccccc3)c3cc(Cl)ccc3[nH]c2=O)CC1c1ccco1` (centres undefined) was tested, and the z-score was -0.155.
Compound `CCOc1ccc2c(c1)C(C)=CC(C)(C)N2C(=O)Nc1ccccc1F` has a z-score of -0.0976.
`CC1=C(C(=O)Nc2cc(C)ccc2C)C(c2cccs2)NC(=S)N1` (centres undefined) gave a z-score of -0.0019.
With `N#C/C(=C/c1ccc(N2CCCC2)c([N+](=O)[O-])c1)c1nc2ccccc2[nH]1` the z-score was 0.0678.
For `COc1ccc(-c2nc(C#N)c(N3CCC(C(N)=O)CC3)o2)cc1`, the z-score was -0.0894.
In the case of `O=C(NC1(C(F)(F)F)N=C2SCCN2C1=O)c1ccccc1` (centres undefined), the z-score is reported as -0.628.
`Cc1cc(/C=C2/C(=O)NN(c3ccccc3)C2=O)c(C)n1-c1cccc(O)c1` showed a z-score of -0.338.
For `Cc1ccc(C(=O)NNC(=S)NC(=O)c2ccc(Cl)cc2Cl)cc1`, the z-score was 2.02.
`O=C(CSCC(=O)N1CCN(c2ccccc2)CC1)Nc1nc(-c2ccc(Cl)s2)cs1` was tested, and the z-score was 0.16.
In the case of `O=C(NCc1ccccn1)c1cc(-c2ccccc2)nc2ccccc12`, the z-score is reported as -0.314.
`Cc1cccc(C(=O)Nc2nnc(SCC(=O)Nc3ccc4c(c3)oc3ccccc34)s2)c1` gave a z-score of -0.242.
Work on `CC(C)OC(=O)c1ccc(N2C(=O)C3CC=CCC3C2=O)cc1` (centres undefined) yielded a z-score of 0.0622.
`O=C(Nc1nnc(N2CCCCCC2)s1)c1cc(-c2ccc(Br)cc2)on1` gave a z-score of -0.0797.
With `Cc1cc(=O)oc2cc(OCC(=O)Nc3nnc(CC(C)C)s3)ccc12` the z-score was -0.0633.
`CCOC(=O)CNC(=O)CSc1nc2ncc(Br)cc2[nH]1` was tested, and the z-score was 0.941.
With `CCOc1cc(/C=N/NC(=O)CNc2cccc(C)c2)ccc1OC(=O)c1ccccc1` the z-score was 5.52 (active).
`COc1ccccc1NC(=S)N(CCc1c(C)[nH]c2ccccc12)Cc1cccs1` gave a z-score of 0.381.
For `CCN1CCN(c2ccc(NC(=O)CCc3c(C)nc4c(-c5ccccc5)c(C)nn4c3C)cc2)CC1`, the z-score was 3.06 (active).
Compound `CCOC(=O)c1c(NC(=O)c2ccccc2N(C)S(=O)(=O)c2ccccc2)sc2c1CCCC2` has a z-score of -0.168.
Compound `COCCNC(=O)C(c1cccs1)N(C(=O)Cn1nnc2ccccc21)c1ccc(OC)cc1` (centres undefined) has a z-score of 0.0248.
`CC(=O)Nc1ccc(SCC(=O)c2cc(C)n(-c3ccccc3)c2C)cc1` gave a z-score of 0.162.
With `Cc1ccc(C)c(NC(=S)NNC(=O)c2csc3c2CCCC3)c1` the z-score was 7.26 (active).
Work on `COc1cc(Nc2nc(SCC#N)nc3ccccc23)cc(OC)c1OC` yielded a z-score of 2.31.
`CCCCc1nc(N2CCOCC2)c(C#N)c2c1COC(C)(C)C2` gave a z-score of -0.434.
`COc1ccc(OCc2ccc(C(=O)NN)cc2)cc1` was tested, and the z-score was 0.222.
With `COc1ccsc1C(=O)N1CCN(Cc2ccc3c(c2)OCO3)CC1` the z-score was -0.0804.
Work on `O=C1CN(Cc2ccccc2)C(=NCc2ccco2)S1` yielded a z-score of -0.501.
With `Cc1ccccc1C(=O)Nc1nc(=S)ss1` the z-score was 2.56.
Work on `CCNC(=S)Nc1ccc(Cl)cc1Cl` yielded a z-score of 0.108.
`COc1ccc(C)cc1NC1=C(Cl)C(=O)N(C2CCCCC2)C1=O` gave a z-score of -0.0567.
Work on `O=C(COC(=O)c1cccnc1)Nc1ccccc1` yielded a z-score of 0.274.
For `C=CCn1c(SC2CCOC2=O)nc2sc(C)c(C)c2c1=O` (centres undefined), the z-score was -0.995.

Reference: PubChem BioAssay AID488969 (Vanderbilt High Throughput Screening Facility, 2010)
